Bioassay records: PubChem BioAssay, Sanford-Burnham Center for Chemical Genomics
This excerpt belongs to a sample that is enriched for hits.
Artemis endo inh: Artemis endonuclease inhibitors, primary screen, biochemical, fluorescence intensity, FAM/BHQ-1 hairpin substrate; Protein artemis (Homo sapiens), Q96SD1; recombinant Artemis, quenched FAM hairpin cleavage fluorescence; inhibition, % at 10 µM; 30,000 tested, 0.78% active;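 active means at 10 µM dose, at least 30% inhibition, measured as corrected fluorescence normalized to stimulator and neutral control wells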
Of the large screens only hits and unclear results are named; the others gave an inactive call.

CCOC(=O)c1c(-n2c(C)cc(/C=C3/C(=O)NC(=O)N(CC)C3=O)c2C)sc2c1CCCC2	Artemis endo inh 35
CC(C)Cc1[nH]c(=O)c(C#N)c2c1CCC2	none
Cn1c(C(=O)O)c(CC(=O)N2CCN(Cc3ccccc3)CC2)c2ccccc21	none
CCCC(C)C1(CC)C(=O)NC(=Nc2ccc(F)cc2)NC1=O (configuration not stated)	none
O=c1c2ccccc2nc(-c2cccs2)n1-c1ccccc1	none
Cc1c(C(=O)N2CCC3(CC2)OCCO3)sc2ncnc(N(C)c3ccccc3)c12	none
Cc1ccc(N2C(=O)/C(=C/N3CCN(C(=O)c4ccco4)CC3)C(=O)NC2=S)cc1C	Artemis endo inh 31
CC12CN3CC(C)(CN(C1)C31CCSCC1)C2=O	none
O=P(OCC(F)(F)C(F)F)(N1CCOCC1)N1CCOCC1	none
COc1ccc2c(c1)c(C(=O)O)c(C)n2C(C)C	none
FC(F)(F)c1cccc(-n2nnnc2C2(N3CCOCC3)CCCCC2)c1	none
COC(=O)C1=C(N)Oc2c(c(=O)oc3ccccc23)C1c1cccnc1 (configuration not stated)	none
CCCC(=O)C1C(=O)NC(=O)NC1=O	none
CCn1nc(-c2cccs2)nc2c(=O)n(C)c(=O)nc1-2	Artemis endo inh 71
OC(Cc1ccccc1)(c1ccccc1)C1CN2CCC1CC2 (configuration not stated)	none
